Data reported in PubChem BioAssay AID1619 (SRMLSC, 2009).
The campaign covered roughly 220,000 compounds. About 830 (0.38%) were called active.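 The calls were made as follows: active = compound inhibiting the enzyme by more than half at any dose during confirmatory dose-response retesting; inconclusive = strong single-dose inhibitors picked by rank but not retested; inactive = the rest.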 The list is a sample of the results. Entries with a potency or affinity are not part of this list. Residues, ends and D or L forms follow the SMILES beside them. *: point of attachment. Bz = O=C(c1ccccc1)*

Biological target: Leucine aminopeptidase (Plasmodium falciparum (isolate 3D7)) (UniProt Q8IL11)
Sequence (Q8IL11 whole entry, looked up): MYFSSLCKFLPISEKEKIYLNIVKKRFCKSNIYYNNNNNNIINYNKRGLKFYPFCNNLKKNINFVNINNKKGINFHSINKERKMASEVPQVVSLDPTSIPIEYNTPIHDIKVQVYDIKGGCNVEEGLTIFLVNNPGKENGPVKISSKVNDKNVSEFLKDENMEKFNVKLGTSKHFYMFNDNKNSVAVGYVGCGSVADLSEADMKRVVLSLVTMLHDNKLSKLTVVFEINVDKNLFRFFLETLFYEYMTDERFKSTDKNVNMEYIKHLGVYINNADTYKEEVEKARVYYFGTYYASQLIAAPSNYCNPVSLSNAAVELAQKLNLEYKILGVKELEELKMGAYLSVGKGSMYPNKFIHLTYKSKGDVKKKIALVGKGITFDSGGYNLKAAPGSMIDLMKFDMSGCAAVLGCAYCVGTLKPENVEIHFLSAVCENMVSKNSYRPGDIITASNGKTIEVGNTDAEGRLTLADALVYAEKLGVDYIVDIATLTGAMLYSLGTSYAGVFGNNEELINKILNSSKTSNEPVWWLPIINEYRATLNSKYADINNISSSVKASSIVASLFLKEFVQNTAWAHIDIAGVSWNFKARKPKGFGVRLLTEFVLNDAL
Assay: P. falciparum M17LAP inhibitors, primary screen, biochemical, fluorogenic H-Leu-NHMec substrate, 1536-well (AID 1619);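 also: plate controls were full reaction with DMSO carrier for no effect and no enzyme background for full effect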
Conditions: recombinant M17LAP, H-Leu-NHMec fluorogenic kinetic assay; at 30 µM; hits give high values

inhibition, inactive:
CCOC(=O)c1csc(NC(=O)CSc2nnnn2-c2ccc(OC)c(OC)c2)n1 11.3%
COc1cccc(-n2c(SCC(=O)N3CCCCC3)nc3c([nH]c4ccccc43)c2=O)c1 -3.56%
CC(=O)NC(Cc1ccccc1)C(=O)NC1CCN(C(=O)c2ccc([N+](=O)[O-])cc2)CC1 (stereo not drawn) -3.72%
O=C(O)CCC(NC(=O)C(Cc1ccc2c(c1)OCO2)NC(=O)c1ccccc1)C(=O)O (stereo not drawn) 46.2%
O=C(NC(Cc1ccccc1)C(=O)NC(Cc1ccccc1)C(=O)O)c1ccccc1 (stereo not drawn) (Bz-Phe-Phe-OH; configuration not given here) 45.6%
O=C(O)c1ccc(-n2cccc2/C=C2/NC(=O)N(c3ccccc3)C2=O)cc1 11.3%
O=C(O)c1ccc(COc2ccccc2/C=C2/NC(=O)N(c3cccc(Cl)c3)C2=O)cc1 7.83%
CC1=C(C)CC(C(=O)Nc2nc(-c3ccc(F)cc3)c(C)s2)C(C(=O)O)C1 (stereo not drawn) 48.9%
CCc1noc(C)c1C(=O)Nc1nc(-c2cc(C)ccc2C)c(C)s1 -3.18%
CC(=O)C1=C(O)C(=O)N(Cc2ccco2)C1c1ccc(F)cc1 (stereo not drawn) 11%
CC(=O)C1=C(O)C(=O)N(Cc2ccco2)C1c1ccccc1 (stereo not drawn) 6.17%
Cc1ccc(S(=O)(=O)N2CCCC2C(=O)N2CCCCCC2)cc1 (stereo not drawn) -4.09%
COc1ccc2c(C(F)(F)F)cc(=O)oc2c1C -5.82%
CC(Sc1nc(-c2ccc(F)cc2)cs1)C(=O)Nc1ccc(Cl)cn1 (stereo not drawn) 15.1%
CC(Sc1nc(-c2ccccc2)cs1)C(=O)Nc1ccc(Cl)cn1 (stereo not drawn) 13.8%
Cn1c(=O)c(C(=O)Nc2ccccc2S(N)(=O)=O)c(O)c2ccccc21 -0.17%
COC(=O)C(C)(C)ONC(=O)Nc1ccccc1Cl -4.74%
CCN(CC)C(=O)c1ccc(N)cc1 7.5%
COc1ccc(Oc2ccc(/C=C/C(=O)c3ccc(O)cc3)cc2[N+](=O)[O-])cc1 12.4%
CC(C)(C)C1(C)OC(C(N)=O)C(C(N)=O)O1 (stereo not drawn) 8.29%
Cc1cc(=O)oc2c1c(C(F)(F)F)nn2-c1ccccc1 2.02%
CCOC(=O)C1CSC(CC(=O)Nc2ccc(OC(F)(F)F)cc2)C(=O)N1 (stereo not drawn) 14%
CCOC(=O)C1CSC(CC(=O)Nc2ccc(Cl)cc2)C(=O)N1 (stereo not drawn) 13.4%
CC(OC(=O)c1cn(-c2ccccc2)nc1-c1cccnc1)C(N)=O (stereo not drawn) 1.32%
O=C(COC(=O)c1ccc(S(=O)(=O)NCc2ccco2)cc1)Nc1ncc(Cl)cc1Cl -2.24%
N/C(Cc1ccc(Cl)cc1Cl)=N\OC(=O)c1ccccc1 0.73%
CCOc1ccc(OCc2cccc(C(=O)N(CC)CC)c2)cc1 -4.73%
COc1ccc(OCc2cccc(C(=O)O)c2)cc1 53.7%
O=C(Nc1ccc(C(=O)O)cc1)/C(=C\c1ccco1)NC(=O)c1ccccc1 45.7%
CN(C(=O)CSCC(=O)O)C1CCCCC1 -10.4%
CCOC(=O)/C(N=Nc1ccc(Cl)cc1)=C(/O)c1ccc([N+](=O)[O-])cc1 3.08%
Nc1[nH]ncc1-c1ccccc1 -3.57%
Nc1[nH]ncc1-c1ccc(F)cc1 55.5%
COC(=O)c1cc(C(=O)OC)n(Cc2ccc(Br)cc2)n1 -9.56%
CC(=O)c1c(C)[n+]([O-])c2ccc3c(non3O)c12 10.2%
C[n+]1c(/C=C/c2ccc3c(c2)OCO3)ccc2ccccc21 0.47%
CC[n+]1ccccc1/C=C/c1ccc(N(C)C)cc1 56.5%
CN(C)c1ccc(/C=C/c2ccc3c4ccccc4ccc3[n+]2-c2ccccc2)cc1 13.1%
CC[n+]1ccc(/C=C/c2ccc(N(C)C)cc2)c2ccccc21 50.7%
C=CC(C)(C)c1cc2cc3ccoc3cc2oc1=O 3.93%
Cc1nc(C)c(-c2ccn(S(=O)(=O)c3ccc(Cl)cc3)n2)o1 -15.8%
Cc1ccc(OCc2ccc(C(=O)NN)o2)c([N+](=O)[O-])c1 -2.38%
COC(=O)c1ccc(COc2ccc(C)cc2[N+](=O)[O-])o1 5.81%
CCN1CCN(CCn2c(=S)[nH]c3cc4c(cc3c2=O)OCO4)CC1 10.8%
COc1ccc(C2CCN(CC(=O)N(C)C)CC2O)cc1 (stereo not drawn) -0.46%
Cc1ccccc1NC(=O)COC(=O)c1c[nH]c(=O)[nH]c1=O -3.99%
CN(c1ccccc1C(=O)N1CCN(c2cccc(Cl)c2)CC1)S(C)(=O)=O -10.5%
O=C1CC(=O)C(n2cncn2)C(c2ccc(Cl)cc2)C1 (stereo not drawn) 41.7%
O=C1CC(=O)C(n2cncn2)C(c2cccc(Cl)c2)C1 (stereo not drawn) -45.4%
COc1cccc(/C=C2/SC(=O)N(C)C2=O)c1OCc1ccc(C(=O)O)cc1 25.1%
COC(=O)COc1cc(Br)c(/C=C2/SC(=O)N(CC(=O)N3CCCC3)C2=O)cc1OC 26.7%
COC(=O)COc1ccc(/C=C2/SC(=O)N(CC(=O)N3CCCC3)C2=O)cc1Br 14.7%
CCOc1ccc(C(=O)NCC(=O)N2CCc3ccccc3C2)cc1OCC -4.26%
COc1cc(/C=C2\SC(=Nc3ccc(F)cc3)N(c3ccc(F)cc3)C2=O)ccc1OCC(=O)O 38.3%
CCOc1cc(/C=C2\SC(=Nc3ccc(F)cc3)N(c3ccc(F)cc3)C2=O)ccc1OCC(=O)O 42.8%
CCOc1c(Br)cc(/C=C2/SC(=O)N(CC(=O)N3CCCC3)C2=O)cc1OC -3.92%
NC(=O)COc1ccccc1/C=C1/SC(=O)N(CC(=O)N2CCc3ccccc3C2)C1=O -2.36%
COC(=O)c1cccc(NC(=O)Cc2nc(-c3ccccc3)sc2-c2ccc(C)cc2)c1 1.12%
